The source of these data is a collection of fitness landscapes (doi:10.1126/science.1257360).

Over roughly 140,000 sequences, “enrichment ratio after two sorts for PhoP signalling” has its median near 0; the highest 2% begin near 11. Many of the other results were omitted from the sample, so the highest values are more common in it than they were.

The labels stand for the following.
B1: PhoQ; a variant is named by its letters at X, in order, P23837 (parent)
chain: MKKLLRLFFPLSLRVRFLLATAAVVLVLSLAYGMVALIGYSVSFDKTTFRLLRGESNLFYTLAKWENNKLHVELPENIDKQSPTMTLIYDENGQLLWAQRDVPWLMKMIQPDWLKSNGFHEIEADVNDTSLLLSGDHSIQQQLQEVREDDDDAEMTHSVAVNVYPATSRMPKLTIVVVDTIPVELKSSYMVWSWFIYVLSANLLLVIPLLWVAAWWSLRPIEALAKEVRELEEHNRELLNPATTRELTSLVRNLNRLLKSERERYDKYRTTLTDLTHSLKTPLXXLQXXLRSLRSEKMSVSDAEPVMLEQISRISQQIGYYLHRASMRGGTLLSRELHPVAPLLDNLTSALNKVYQRKGVNISLDISPEISFVGEQNDFVEVMGNVLDNACKYCLEFVEISARQTDEHLYIVVEDDGPGIPLSKREVIFDRGQRVDTLRPGQGVGLAVAREITEQYEGKIVAGESMLGGARMEVIFGRQHSAPKDE

The variants in this assay derive from B1. The assay is described as follows: enrichment ratio after two sorts for PhoP signalling (ratio (wild type AVST 3.29)); higher = more functional. To be noted: with PhoP (E. coli).
Regarding SPTN, the enrichment ratio is at most 0.25.

For ATTN, the enrichment ratio worked out at 20.6.

Consider TCTN, for which the enrichment ratio was found to be 22.5.

Consider NETN, for which the enrichment ratio is at most 0.25.

Consider RCRT, for which the enrichment ratio is at most 0.25.

Regarding YSIQ, the enrichment ratio is at most 0.25.

As for WKRH, the enrichment ratio was at most 0.25.

For LAIW, the enrichment ratio is at most 0.25.

Regarding NWSE, the enrichment ratio was at most 0.25.

Consider LYIV, for which the enrichment ratio is at most 0.25.

As for WHIR, the enrichment ratio is at most 0.25.

Consider YPIA, for which the enrichment ratio is at most 0.25.

With GPAN, the enrichment ratio was at most 0.25.

For KSTN, the enrichment ratio was at most 0.25.

In the case of AKTN, the enrichment ratio was at most 0.25.

On to AITN, for which the enrichment ratio turned out to be 22.4.

Regarding FIQE, the enrichment ratio is at most 0.25.

Turning to GTVS, the enrichment ratio was at most 0.25.

Consider GNVI, for which the enrichment ratio came out at 14.7.

For the variant GYMI, the enrichment ratio was at most 0.25.

For the variant GIFA, the enrichment ratio was at most 0.25.

For GIVI, the enrichment ratio was determined as 6.54.

As to GNMI, the enrichment ratio amounted to 46.4.

GIMI: the enrichment ratio came to 25.7.

With GCVI, the enrichment ratio was at most 0.25.

Turning to GIGD, the enrichment ratio is at most 0.25.

For the variant GTMI, the enrichment ratio is at most 0.25.

Take EHCK: the enrichment ratio was at most 0.25.

With DQHH, the enrichment ratio was at most 0.25.

With AQEG, the enrichment ratio was at most 0.25.

Turning to LKYY, the enrichment ratio was at most 0.25.

In the case of FGWK, the enrichment ratio is at most 0.25.

Regarding SEER, the enrichment ratio is at most 0.25.

Regarding RPGL, the enrichment ratio is at most 0.25.

With QQSH, the enrichment ratio was at most 0.25.

Regarding QPNH, the enrichment ratio was at most 0.25.

Regarding QENH, the enrichment ratio came to 70.4.

For the variant QQNH, the enrichment ratio worked out at 12.7.

For QLNH, the enrichment ratio was at most 0.25.

As to QQNS, the enrichment ratio is 8.87.

As for HNFM, the enrichment ratio was at most 0.25.

As for KEFR, the enrichment ratio is at most 0.25.

Take THMP: the enrichment ratio was at most 0.25.

In the case of HPVY, the enrichment ratio was at most 0.25.

For the variant MNCR, the enrichment ratio was at most 0.25.

On to RSFL, for which the enrichment ratio is at most 0.25.

Consider YTFQ, for which the enrichment ratio is at most 0.25.

For the variant TINS, the enrichment ratio worked out at 9.25.

Take TIWM: the enrichment ratio is at most 0.25.

For the variant TIGM, the enrichment ratio was found to be 21.8.

Take TIYM: the enrichment ratio was 2.83.

In the case of TIQM, the enrichment ratio came to 48.5.

With TIPM, the enrichment ratio was at most 0.25.

With RIQM, the enrichment ratio is at most 0.25.

For the variant TINM, the enrichment ratio was found to be 15.1.

Consider TICK, for which the enrichment ratio was 1.1.

Regarding TINY, the enrichment ratio was at most 0.25.

As to TITM, the enrichment ratio came out at 17.6.

For AIQM, the enrichment ratio is at most 0.25.

For the variant PGVE, the enrichment ratio is at most 0.25.

In the case of FAIN, the enrichment ratio turned out to be 0.294.

Consider WTRP, for which the enrichment ratio was at most 0.25.

TKVF: the enrichment ratio was 3.68.

On to ANGQ, for which the enrichment ratio was at most 0.25.

SYDT: the enrichment ratio was at most 0.25.

For PICE, the enrichment ratio is at most 0.25.

Consider LWID, for which the enrichment ratio is at most 0.25.

For the variant FPRV, the enrichment ratio is at most 0.25.

On to TRYF, for which the enrichment ratio is at most 0.25.

On to GPCS, for which the enrichment ratio was at most 0.25.

With NCLV, the enrichment ratio was found to be 1.12.

With AANL, the enrichment ratio is at most 0.25.

Regarding AACS, the enrichment ratio stood at 17.3.

Regarding KACV, the enrichment ratio is at most 0.25.

In the case of IACL, the enrichment ratio was at most 0.25.

With AACK, the enrichment ratio was at most 0.25.

Consider AACE, for which the enrichment ratio amounted to 6.4.

Consider AACL, for which the enrichment ratio was determined as 11.3.

Turning to ANCV, the enrichment ratio was 3.79.

For the variant AAAI, the enrichment ratio came out at 1.63.

Take AACV: the enrichment ratio turned out to be 16.2.

AACA: the enrichment ratio turned out to be 7.7.

Take AACI: the enrichment ratio was determined as 12.2.

As for NQPV, the enrichment ratio is at most 0.25.

As to KGDN, the enrichment ratio is at most 0.25.

In the case of WHVG, the enrichment ratio was at most 0.25.

With HKAD, the enrichment ratio is at most 0.25.

Turning to LHMM, the enrichment ratio is at most 0.25.

As to SKQW, the enrichment ratio was at most 0.25.

Take QCCL: the enrichment ratio is at most 0.25.

LETR: the enrichment ratio is at most 0.25.

As to DAMY, the enrichment ratio was at most 0.25.

On to MRVV, for which the enrichment ratio is at most 0.25.

For ASVV, the enrichment ratio is 14.5.

With ASVL, the enrichment ratio was found to be 16.7.

Consider ASRL, for which the enrichment ratio was at most 0.25.

Consider ASVT, for which the enrichment ratio came to 15.2.

As to ASVK, the enrichment ratio was determined as 0.907.

Turning to ASTD, the enrichment ratio was at most 0.25.

ASVA: the enrichment ratio was found to be 4.82.

As for ASMQ, the enrichment ratio worked out at 29.9.

For the variant ASHQ, the enrichment ratio was at most 0.25.

KSVV: the enrichment ratio is at most 0.25.

For ASVY, the enrichment ratio came to 2.98.

Turning to EVAW, the enrichment ratio is at most 0.25.

For DHDV, the enrichment ratio is at most 0.25.

For the variant YAYW, the enrichment ratio was at most 0.25.

With ANRY, the enrichment ratio is at most 0.25.

Take RTRT: the enrichment ratio is at most 0.25.

For WPGL, the enrichment ratio is at most 0.25.

Regarding ASMG, the enrichment ratio came out at 17.6.

For ASMD, the enrichment ratio was at most 0.25.

Regarding ASVC, the enrichment ratio came to 5.25.

With KSAF, the enrichment ratio is at most 0.25.

As to ASAF, the enrichment ratio came to 15.1.

In the case of KSVG, the enrichment ratio is at most 0.25.

For the variant ASMW, the enrichment ratio was found to be 5.78.

On to ASMN, for which the enrichment ratio is 19.6.

For the variant AHAF, the enrichment ratio is at most 0.25.

Turning to ASQN, the enrichment ratio was at most 0.25.

On to ASNL, for which the enrichment ratio was found to be 4.93.

Take ASVG: the enrichment ratio worked out at 14.7.

Regarding VSHV, the enrichment ratio was at most 0.25.

Turning to ELII, the enrichment ratio is at most 0.25.

For the variant DHGN, the enrichment ratio was at most 0.25.

In the case of NHFI, the enrichment ratio was at most 0.25.

For QTFL, the enrichment ratio turned out to be 1.72.

As for YDLL, the enrichment ratio was at most 0.25.

Turning to QRFQ, the enrichment ratio was at most 0.25.

Turning to EHKV, the enrichment ratio is at most 0.25.

For LCMI, the enrichment ratio is at most 0.25.

As for IHER, the enrichment ratio is at most 0.25.

Turning to LAPE, the enrichment ratio is at most 0.25.

Take VIMD: the enrichment ratio is at most 0.25.

For the variant ASVI, the enrichment ratio was found to be 5.75.

KSMK: the enrichment ratio was at most 0.25.

As for AMTG, the enrichment ratio is 2.78.

For ASMA, the enrichment ratio came to 2.9.

Turning to ASVM, the enrichment ratio is 12.1.

Consider VRSI, for which the enrichment ratio is at most 0.25.

As for AITG, the enrichment ratio was found to be 11.5.

On to ASSI, for which the enrichment ratio stood at 15.8.

In the case of ASRK, the enrichment ratio was at most 0.25.

As to ASVP, the enrichment ratio is at most 0.25.

On to VHTG, for which the enrichment ratio is at most 0.25.

ASMK: the enrichment ratio stood at 17.

Take YVIL: the enrichment ratio is at most 0.25.

For the variant LYCG, the enrichment ratio was at most 0.25.

Consider RRIS, for which the enrichment ratio is at most 0.25.

With NHAY, the enrichment ratio was at most 0.25.

For QIHN, the enrichment ratio is at most 0.25.

For YWDR, the enrichment ratio is at most 0.25.

For the variant YHEQ, the enrichment ratio is at most 0.25.
